Only some compounds are listed: those with a hit (about 2.3% of all), similar ones and a draw of the others.
UBC13 polyUb: inhibitors of human UBC13 polyubiquitin chain formation; inhibition, % at 20 µM; TR-FRET; 330,000 tested, 0.47% active; in the data active = inhibition above about 45%, passing the limit was not always enough
MEKK3 PB1 HTS: raises or lowers MEK5 binding to the human MEKK3 PB1 domain; bead-based flow cytometry, Alexa488-MEK5 binding to MEKK3; actives lie on both sides; 0 = blocked by unlabeled MEK5, 100 = vehicle; binding response (% of control), % at 10 µM; 290,000 tested, 1.4% active; AID 1529;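 active = binding response more than 3 SD above or below the average of its plate-row segment, actives on both sides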;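 note: Alexa488 bead fluorescence after subtracting the streptavidin-only scavenger bead signal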
Target sequence (Q99759 whole entry, looked up, the tested form may be a part): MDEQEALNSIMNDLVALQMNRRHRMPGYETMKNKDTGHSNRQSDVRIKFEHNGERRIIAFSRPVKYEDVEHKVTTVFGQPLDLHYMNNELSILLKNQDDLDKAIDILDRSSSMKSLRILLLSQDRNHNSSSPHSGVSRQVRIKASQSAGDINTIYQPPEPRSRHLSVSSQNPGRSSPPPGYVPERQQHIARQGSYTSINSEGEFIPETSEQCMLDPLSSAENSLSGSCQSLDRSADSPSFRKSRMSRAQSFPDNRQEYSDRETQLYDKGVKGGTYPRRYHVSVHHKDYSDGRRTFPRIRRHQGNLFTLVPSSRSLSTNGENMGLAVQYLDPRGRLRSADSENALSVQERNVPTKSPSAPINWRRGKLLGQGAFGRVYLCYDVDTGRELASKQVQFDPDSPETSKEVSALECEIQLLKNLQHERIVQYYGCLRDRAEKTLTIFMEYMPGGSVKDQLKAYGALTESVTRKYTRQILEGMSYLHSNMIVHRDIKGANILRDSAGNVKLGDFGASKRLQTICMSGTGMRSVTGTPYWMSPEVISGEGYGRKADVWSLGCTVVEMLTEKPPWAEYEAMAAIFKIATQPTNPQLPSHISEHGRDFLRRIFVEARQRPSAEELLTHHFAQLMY
MEKK2mut PB1 HTS: signal of MEK5 binding to mutant human MEKK2 PB1 domain; AID 1530; 290,000 tested, 0.35% active; percent response, % at 10 µM; bead flow cytometry, Alexa488-MEK5 binding to MEKK2 mutant; in the data active = percent response above about 24%, passing the limit was not always enough
MEKK2 WT-MEK5: raises or lowers MEK5 binding to wildtype human MEKK2 PB1 domain | Q9Y2U5 | bead flow cytometry, Alexa488-MEK5 binding to MEKK2 WT; actives lie on both sides | binding response (% of control), % at 10 µM | 290,000 tested, 1.1% active; in the data active = binding response below about 67% or above about 130%
MEKK2wt confirm: raises or lowers MEK5 binding to wildtype human MEKK2, retest. shares compounds with MEKK3 PB1 HTS. bead flow cytometry, Alexa488-MEK5 binding to MEKK2 WT; actives lie on both sides. binding response (% of control), % at 10 µM. 5,900 tested, 2.4% active. AID 1892; in the data active = binding response below about 16% or above about 210%; inactive = in between
MEKK2mut confirm: signal of MEK5 binding to mutant human MEKK2, retest. shares compounds with MEKK3 PB1 HTS. bead flow cytometry, Alexa488-MEK5 binding to MEKK2 mutant. percent response, % at 10 µM. 5,900 tested, 2% active. AID 1893; in the data active = percent response mostly above about 71%, no sharp cut-off; inactive = mostly below about 38%;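 note: higher means compound restores mutant binding toward wildtype level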
MEKK3-MEK5 inh: MEKK3-MEK5 PB1 inhibition, single concentration confirmation. shares compounds with MEKK3 PB1 HTS. bead flow cytometry, Alexa488-MEK5 binding to MEKK3; hits give low values. binding response (% of control), % at 10 µM. 5,900 tested, 1.8% active. AID 1894;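 active = binding response below 72% of control, or above a set upper limit, though filed actives all read lower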;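 note: 100% = DMSO only wells and 0% = binding blocked by excess unlabeled MEK5; lower values mean stronger disruption of MEK5 binding to MEKK3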
Numbers without * were called inactive; . = no result given; [ ] = remark or other dose.

SMILES	UBC13 polyUb	MEKK3 PB1 HTS	MEKK2mut PB1 HTS	MEKK2 WT-MEK5	MEKK2wt confirm	MEKK2mut confirm	MEKK3-MEK5 inh
CCOc1cc(C(=O)Nc2ccc(C(=O)NCCN(CC)CC)cc2)ccc1OCC(=O)N1CCOCC1	1.2	.	.	.	.	.	.
COc1cc(/C=N/NC(=O)C[n+]2ccccc2)cc(OC)c1OC	4.4	98.0	1.0	99.0	.	.	.
O=C(Nc1ccccc1N1CCOCC1)c1ccc(Cl)nc1	5.2	72.0*[inhibitor]	1.0	86.0	101.0	-2.0	100.0
Cc1[nH]nc(SCC(=O)Nc2ccc(C#N)cc2)c1[N+](=O)[O-]	-16.2	133.0*	1.0	107.0	101.0	4.0	103.0
CC(=O)CN1Cc2ccccc2/C1=N\C(=O)Nc1ccccc1	-1.8	77.0*[inhibitor]	-9.0	86.0	101.0	-6.0	101.0
N=C1S/C(=C\c2ccccc2)C(=O)N1c1ccc(F)cc1	-14.1	138.0*	1.0	111.0	99.0	-5.0	97.0
CCN(CCNCC(O)COc1ccccc1C(C)C)c1cccc(C)c1 (centres undefined)	31.6	109.0	44.0*	174.0*	169.0	29.0	95.0
O=C(CN(c1cccc([N+](=O)[O-])c1)S(=O)(=O)c1ccccc1)N(Cc1ccccc1)Cc1ccccc1	4.6	137.0*	1.0	111.0	99.0	-10.0	99.0
O=C(Cc1ccc2c(c1)CCCC2)Nc1ccccc1Br	2.2	43.0*[inhibitor]	-25.0	58.0	108.0	6.0	106.0
CC(C)CC(=O)N=C1SC2CS(=O)(=O)CC2N1Cc1ccccc1 (centres undefined)	3.8	195.0*	1.0	114.0	97.0	-8.0	98.0
CCO[C@H]1OC(C(=O)N2CCCCCCC2)=C[C@@H](c2ccccc2)[C@@H]1CCCO	-6.9	109.0	11.0	107.0	.	.	.
COc1ccc(C(C(=O)NC2CCCCC2)N(C(=O)c2sc(C)nc2C)c2ccc(OC)cc2)cc1 (centres undefined)	-1.5	46.0*[inhibitor]	-14.0	60.0	100.0	-2.0	98.0
Cc1ccc(C(=O)N[C@H](C(=O)OCC(=O)NC2CCS(=O)(=O)C2)C(C)C)cc1 (some centres undefined)	-6.8	132.0*	0.0	110.0	105.0	17.0	103.0
CCCCN=C1CC(C)(C)CC(=O)/C1=C(/O)CCCN1C(=O)c2ccccc2C1=O	-2.4	98.0	-6.0	97.0	.	.	.
Cc1cc(C)cc(C(=O)Oc2coc(CSc3nnc(NC(=O)C4CC4)s3)cc2=O)c1	0.7	109.0	29.0	120.0	.	.	.
O=C(c1ccccc1)N1CCc2ccccc21	7.3	96.0	0.0	99.0	.	.	.
COC(=O)Cn1c(=NC(=O)c2cc(OC)cc(OC)c2)sc2cc(OC)ccc21	22.9	130.0*	0.0	103.0	99.0	-10.0	105.0
CCOc1cc(CNCCO)cc(Br)c1OCc1ccc(Cl)cc1Cl	56.0*	115.0	51.0*	212.0*	204.0	58.0	110.0
C/C(=N/NC(=O)c1sc(NS(=O)(=O)c2ccccc2)nc1C)c1ccc(F)cc1	2.3	153.0*	0.0	105.0	101.0	-1.0	102.0
COc1cc(OC)c(OC)cc1CNC(=O)c1cccc(S(=O)(=O)N2CCc3ccccc3C2)c1	1.1	.	.	.	.	.	.
O=c1cc(NS(=O)(=O)c2ccccc2)nc(SCc2ccc(Cl)cc2)[nH]1	.	129.0*	1.0	105.0	98.0	-9.0	99.0
CCOC(=O)N1CCN(CC(O)COc2ccccc2C(C)C)CC1 (centres undefined)	2.3	101.0	3.0	103.0	.	.	.
CCOc1ccc(S(=O)(=O)NC(Cc2c[nH]c3ccccc23)C(=O)O)cc1 (centres undefined)	1.3	103.0	5.0	112.0	.	.	.
COc1cc(C(=S)N2CCCC2)ccc1OCC(N)=O	1.0	95.0	3.0	100.0	.	.	.
CSc1ccccc1NC(=O)CN1CCCCC1	-0.7	104.0	-2.0	99.0	.	.	.
SMILES	UBC13 polyUb	MEKK3 PB1 HTS	MEKK2mut PB1 HTS	MEKK2 WT-MEK5	MEKK2wt confirm	MEKK2mut confirm	MEKK3-MEK5 inh
CC(C)(C)C1CCC2(CC1)C(Nc1cccc(C(F)(F)F)c1)=NC(=S)N2CC#N (centres undefined)	1.6	2.0*[inhibitor]	-18.0	3.0*[inhibitor]	99.0	-1.0	98.0
CCc1ccc(C2=Nn3c(nnc3-c3cccs3)SC2)cc1	-1.5	126.0*	5.0	119.0	95.0	-2.0	100.0
CSc1ncccc1C(=O)OCC(=O)N1CC(=O)Nc2ccccc21	-0.2	.	.	.	.	.	.
COc1ccc(/C=C(/C#N)C(=O)Nc2ccccc2C)cc1C(=O)O	11.1	108.0	0.0	106.0	.	.	.
CC(C)CSc1oc(-c2ccco2)nc1S(=O)(=O)c1ccccc1	3.2	113.0	11.0	102.0	.	.	.
CCOc1ccc(CN(C)C(C)C(=O)Nc2ccc([N+](=O)[O-])cc2Cl)cc1OC (centres undefined)	-6.5	139.0*	-2.0	98.0	103.0	3.0	100.0
CC(=O)N1CCN(c2ccc(NC(=O)c3ccc(OCc4ccccc4)cc3)cc2)CC1	5.5	62.0*[inhibitor]	-7.0	75.0	101.0	-3.0	98.0
CC(=O)Nc1sc(C)c(C)c1C(=O)OCC(=O)N(CCC#N)c1cc(C)cc(C)c1	2.0	.	.	.	.	.	.
Cc1cc(C(=O)NCc2ccc(F)cc2)c2ccccc2n1	-0.1	102.0	-1.0	100.0	.	.	.
OC(COCC1COc2ccccc2O1)CN1CCc2ccccc2C1 (centres undefined)	-9.9	98.0	-2.0	102.0	.	.	.
O/N=C1\CCCc2c1nc(-c1ccccc1F)n2O	-1.5	130.0*	26.0	113.0	120.0	7.0	105.0
CC(=O)Nc1ccc(OCC(O)Cn2c3ccccc3c3ccccc32)c(C)c1 (centres undefined)	18.1	119.0	6.0	114.0	.	.	.
CC[C@H](C)NC(=O)CCCCCn1c(=S)[nH]c2c([nH]c3ccc(OC)cc32)c1=O	-19.9	138.0*	5.0	118.0	97.0	-3.0	102.0
O=C1CCCC2=C1C(c1ccsc1)CC(=O)N2c1ccccc1 (centres undefined)	-7.5	97.0	-2.0	97.0	.	.	.
CCN(CC)c1ccc(C=Nc2ccc(C)cc2)c(O)c1	3.1	95.0	-6.0	69.0*[inhibitor]	84.0	-15.0	92.0
C/C(=N\OCC(=O)N/N=C/c1ccc(C)cc1O)c1cccs1	-13.1	124.0*	7.0	120.0	109.0	7.0	108.0
O=C(O)C(=O)Nc1ccc(NC(=O)C(c2ccccc2)c2ccccc2)cc1	-2.4	2.0*[inhibitor]	-51.0	3.0*[inhibitor]	99.0	4.0	103.0
COc1ccc(S(=O)(=O)N2CCN(CC3CC=CCC3)CC2)cc1 (centres undefined)	-2.3	103.0	-2.0	106.0	.	.	.
COC(=O)c1ccc(N2CCN(C)CC2)c(NC(=O)c2cccnc2)c1	1.5	88.0	-14.0	84.0	.	.	.
CNc1ccc(OC(F)F)cc1C(=O)c1ccccc1	3.1	1.0*[inhibitor]	-31.0	-2.0*[inhibitor]	104.0	0.0	102.0
CCOc1ccccc1CN1CCN(Cc2ccc(C)o2)CC1CCO (centres undefined)	-11.2	99.0	-7.0	87.0	.	.	.
COc1ccccc1C(=O)NCCNC(=O)c1ccc(C)nc1	4.9	103.0	5.0	97.0	.	.	.
CCOc1ccc(NC(=O)CCC(=O)NNC(=O)COc2ccc(C)cc2Br)cc1	-7.3	102.0	5.0	101.0	.	.	.
